Activity calls are given as the source filed them.
Columns and labels:
[1] = system: Human papillomavirus type 1a protein E7 (residues 44-93); assay: small molecules binding HPV E7 44-93 – biochemical, small-molecule microarray, residues 44-93, 635 nm fluorescence, primary screen (AID 1108); conditions: fluorescence 635 nm, higher = more signal;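 further: E7 fragment applied at 1 µg/mL in TBST for 1 h at 4 C; score combines spot fluorescence with its signal to noise ratio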
[2] = hepatitis C replication reporter changes, two-sided – Huh7 cells, luciferase reporter, HCV replication inhibitor project, primary screen (AID 1109); conditions: Huh7 HCV replicon luciferase reporter, 48 h; higher = more signal;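 further: huh7 hepatoma cells harbouring a luciferase neomycin HCV replicon reporter; luciferase luminescence as measure of HCV replicon replication; test concentration not given here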
[3] = target: Left-right determination factor 2 (Homo sapiens) (UniProt O00292); assay: small molecules binding LEFTY2 protein – biochemical, small-molecule microarray, 635 nm fluorescence scan, primary screen (AID 1110); conditions: higher = more signal
Left-right determination factor 2 (Homo sapiens), sequence (O00292 whole entry, looked up): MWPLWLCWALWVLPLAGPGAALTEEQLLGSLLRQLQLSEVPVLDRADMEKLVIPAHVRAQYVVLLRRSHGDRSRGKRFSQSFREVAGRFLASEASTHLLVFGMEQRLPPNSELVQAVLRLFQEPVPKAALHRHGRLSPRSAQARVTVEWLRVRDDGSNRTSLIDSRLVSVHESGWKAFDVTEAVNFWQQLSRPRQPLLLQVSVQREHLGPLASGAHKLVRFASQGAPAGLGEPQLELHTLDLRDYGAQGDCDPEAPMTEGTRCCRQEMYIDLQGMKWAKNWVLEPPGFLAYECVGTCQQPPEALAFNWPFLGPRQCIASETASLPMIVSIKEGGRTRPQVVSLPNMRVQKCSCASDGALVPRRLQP

[4] = target: Calmodulin-1 (Homo sapiens) (UniProt P0DP23); assay: small molecules binding calmodulin-1 with EGTA – biochemical, small-molecule microarray, Cy5-labelled CALM1, profiling panel (AID 1111); conditions: Cy5-CALM1 binding fluorescence, higher = more signal;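 further: labelled calmodulin applied in Tris saline Tween buffer holding calcium plus EGTA and DTT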
[5] = target: Calmodulin-1 (Homo sapiens) (UniProt P0DP23); assay: small molecules binding Ca-loaded calmodulin-1 – biochemical, small-molecule microarray, Cy5-labelled CALM1, plus calcium, artefact control for SMM control-protein annotation, profiling panel (AID 1112); conditions: Cy5-CALM1 binding fluorescence, higher = more signal;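 further: score merges spot fluorescence with signal to noise from triplicate slides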
[6] = probe aWnt5a binding to arrayed compounds – biochemical, biotinylated probe, 635/667 nm fluorescence, primary screen (AID 1113); conditions: small-molecule microarray, higher = more signal;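 further: score merges 667 nm fluorescence intensity with signal-to-noise per printed feature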
[7] = probe aShh binding to arrayed compounds – biochemical, biotinylated probe, 635/667 nm fluorescence, primary screen (AID 1114); conditions: small-molecule microarray, higher = more signal;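 further: probe is biotin-labelled aShh protein from a stem cell growth factor screen; measures binding of labelled protein to compounds printed on the slide; score merges feature fluorescence at 667 nm with signal-to-noise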
[8] = probe aNog binding to arrayed compounds – biochemical, biotinylated probe, 635/667 nm fluorescence, primary screen (AID 1115); conditions: small-molecule microarray, higher = more signal;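 further: probe is biotinylated aNog protein used at 0.15 µg/mL for 1 h at 4 C; z-score combines 667 nm fluorescence of each spot with its signal to noise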
[9] = target: Torsin-1A-interacting protein 1 (Homo sapiens) (UniProt Q5JTV8); assay: compound microarray binding of lysate hLAP1 – cell lysate, small-molecule microarray, COS7 lysate, 635/667 nm fluorescence, primary screen (AID 1116); conditions: 635 nm fluorescence, higher = more signal
Torsin-1A-interacting protein 1 (Homo sapiens), sequence (Q5JTV8 whole entry, looked up): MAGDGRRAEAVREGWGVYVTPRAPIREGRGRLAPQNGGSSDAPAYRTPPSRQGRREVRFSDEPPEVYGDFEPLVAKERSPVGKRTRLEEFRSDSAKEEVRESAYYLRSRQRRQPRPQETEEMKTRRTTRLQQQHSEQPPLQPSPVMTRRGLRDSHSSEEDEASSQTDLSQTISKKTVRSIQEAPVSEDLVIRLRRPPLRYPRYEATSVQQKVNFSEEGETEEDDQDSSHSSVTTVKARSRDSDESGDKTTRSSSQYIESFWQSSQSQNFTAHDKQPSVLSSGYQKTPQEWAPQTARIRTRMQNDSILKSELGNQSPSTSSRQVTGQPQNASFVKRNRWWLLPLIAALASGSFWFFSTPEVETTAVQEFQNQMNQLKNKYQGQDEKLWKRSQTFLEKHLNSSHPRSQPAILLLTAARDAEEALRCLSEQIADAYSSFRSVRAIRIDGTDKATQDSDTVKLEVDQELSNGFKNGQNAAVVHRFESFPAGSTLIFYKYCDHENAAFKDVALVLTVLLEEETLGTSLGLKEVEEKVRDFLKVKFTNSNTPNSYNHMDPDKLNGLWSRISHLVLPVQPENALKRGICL

[10] = target: Alpha-bungarotoxin (Bungarus multicinctus) (UniProt P60615); assay: compounds binding labelled alpha-BTX control protein – biochemical, small-molecule microarray, Alexa647 label, 635/667 nm fluorescence, artefact control for SMM control protein annotation, profiling panel (AID 1117); conditions: alpha-BTX-A647 binding fluorescence, higher = more signal
Alpha-bungarotoxin (Bungarus multicinctus), sequence (P60615 whole entry, looked up): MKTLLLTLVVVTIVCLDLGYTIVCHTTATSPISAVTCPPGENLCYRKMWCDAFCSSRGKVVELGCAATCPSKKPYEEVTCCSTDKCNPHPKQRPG

[11] = target: Albumin (Bos taurus) (UniProt P02769); assay: compounds binding labelled BSA control protein – biochemical, small-molecule microarray, Alexa647 label, 635/667 nm fluorescence, artefact control for SMM control protein annotation, profiling panel (AID 1118); conditions: BSA-A647 binding, fluorescence 635 nm, higher = more signal;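 further: score merges 667 nm emission intensity and signal-to-noise per printed compound spot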
Albumin (Bos taurus), sequence (P02769 whole entry, looked up): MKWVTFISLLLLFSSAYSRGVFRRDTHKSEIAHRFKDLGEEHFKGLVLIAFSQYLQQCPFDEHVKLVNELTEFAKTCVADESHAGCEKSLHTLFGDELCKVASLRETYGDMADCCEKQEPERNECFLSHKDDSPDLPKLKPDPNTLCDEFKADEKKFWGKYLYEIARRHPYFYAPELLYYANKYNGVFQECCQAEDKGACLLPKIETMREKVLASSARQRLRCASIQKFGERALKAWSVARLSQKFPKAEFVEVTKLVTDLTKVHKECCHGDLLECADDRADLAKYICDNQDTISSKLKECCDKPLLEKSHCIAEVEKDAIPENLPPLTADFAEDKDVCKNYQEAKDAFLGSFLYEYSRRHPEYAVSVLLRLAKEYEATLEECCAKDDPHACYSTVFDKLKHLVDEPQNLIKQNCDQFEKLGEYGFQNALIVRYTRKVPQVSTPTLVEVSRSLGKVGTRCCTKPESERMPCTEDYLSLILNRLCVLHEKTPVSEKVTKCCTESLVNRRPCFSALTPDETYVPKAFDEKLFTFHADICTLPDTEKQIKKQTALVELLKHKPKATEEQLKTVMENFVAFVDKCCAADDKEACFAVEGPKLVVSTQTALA

[12] = probe aXIP binding to arrayed compounds – biochemical, NeuroSMM set, 635/667 nm fluorescence, primary screen (AID 1119); conditions: small-molecule microarray, higher = more signal, called active from +8 up or from −8 down;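 further: probe is the protein aXip251-270 applied at 1 µg/mL to compound-printed slides; binding of probe to printed compounds measured as 667 nm fluorescence plus signal to noise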
[13] = probe aNOTCH3 binding on compound microarray – biochemical, small-molecule microarray, 635/667 nm fluorescence, primary screen (AID 1120); conditions: higher = more signal;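 further: probe is a biotin-tagged antibody raised against NOTCH3 rather than NOTCH3 protein; score merges spot fluorescence near 667 nm with spot signal to noise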
[14] = probe aNOTCH2 binding on compound microarray – biochemical, small-molecule microarray, 635/667 nm fluorescence, primary screen (AID 1121); conditions: higher = more signal;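 further: score merges feature fluorescence read at 667 nm with its signal to noise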
[15] = target: Carbonic anhydrase 2 (Homo sapiens) (UniProt P00918); assay: compounds binding carbonic anhydrase 2 – biochemical, small-molecule microarray, Alexa647-labelled CAII, profiling panel (AID 1122); conditions: CAII-A647 binding fluorescence, higher = more signal
[16] = COS7 lysate on small-molecule microarray, probe aHis, 635 nm (AID 1123); conditions: COS7 cell lysate, fluorescence, higher = more signal;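 further: z-score combines 667nm fluorescence intensity with signal-to-noise per printed compound spot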
[17] = probe aLAP1 signal on lysate-treated microarray – cell lysate, small-molecule microarray, COS7 lysate, primary screen (AID 1124); conditions: probe aLAP1, fluorescence, higher = more signal;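 further: lysate comes from COS7 cells expressing LAP1 and is applied at 0.3 µg/mL; score merges spot fluorescence near 667 nm with signal-to-noise over triplicate slides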
[18] = system: Sam68 (KHDRBS1); assay: compounds binding KHDRBS1 protein – biochemical, small-molecule microarray, 635 nm fluorescence, primary screen (AID 1125); conditions: higher = more signal;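 further: score merges 667 nm channel intensity with signal to noise over triplicate slides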
[19] = system: Chordin-like protein 2 (CHRDL2); assay: compounds binding chordin-like 2 – biochemical, small-molecule microarray, 635 nm fluorescence, primary screen (AID 1126); conditions: fluorescence 635 nm, higher = more signal;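 further: printed compound slides probed with Chrdl2 protein at 4 µg/mL for 1 h at 4 C; score merges 667 nm emission intensity with signal to noise over three replicate slides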
[20] = target: Concanavalin-A (Canavalia ensiformis) (UniProt P02866); assay: compounds binding concanavalin A lectin – biochemical, small-molecule microarray, Alexa647 label, 635 nm, artefact control for SMM control protein annotation, primary screen (AID 1127); conditions: ConA-A647 binding fluorescence, higher = more signal;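 further: z combines 667 nm emission intensity with signal-to-noise across three replicate slides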
Concanavalin-A (Canavalia ensiformis), sequence (P02866 whole entry, looked up): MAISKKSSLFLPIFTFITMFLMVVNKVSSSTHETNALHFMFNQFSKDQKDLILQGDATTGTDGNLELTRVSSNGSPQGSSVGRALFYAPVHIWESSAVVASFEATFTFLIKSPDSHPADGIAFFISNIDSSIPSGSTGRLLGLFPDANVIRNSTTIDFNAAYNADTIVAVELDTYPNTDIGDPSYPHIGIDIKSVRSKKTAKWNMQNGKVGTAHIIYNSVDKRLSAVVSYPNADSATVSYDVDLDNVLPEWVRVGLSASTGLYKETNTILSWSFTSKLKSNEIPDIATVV

Row | SMILES | composite z-score [1] | z-score [2] | composite z-score [3] | composite z-score [4] | composite z-score [5] | composite z-score [6] | composite z-score [7] | composite z-score [8] | composite z-score [9] | composite z-score [10] | composite z-score [11] | composite Z-score [12] | composite z-score [13] | composite z-score [14] | composite z-score [15] | composite z-score [16] | composite z-score [17] | composite z-score [18] | composite z-score [19] | composite z-score [20]
1 | COCCOC(=O)N1C(=O)[C@@]2(c3ccccc31)[C@H](c1ccc(OCCO)cc1)N1[C@H](c3ccccc3)[C@H](c3ccccc3)OC(=O)[C@H]1[C@@H]2C(=O)NC[C@H](O)c1ccccc1 | 1.44 | -1.95 | 0.0792 | 0.718 | 0.716 | -0.0758 | -0.141 | 0.554 | 0.839 | 1.92 | 0.128 | 0.774 (inactive) | 0.327 | -0.084 | 0.505 | 1.91 | 0.123 | 1.29 | 0.508 | 1.02
2 | CCCC=C(CCC)[C@@H](NC(=O)Cc1ccccc1)c1ccc(C(=O)OC)cc1 | 1.08 | -1.11 | 0.0461 | 1.22 | 0.499 | 0.748 | 2.15 | 1.79 | -0.481 | 1.66 | 0.506 | 0.0119 (inactive) | 0.934 | 0.0754 | 0.405 | 1.69 | 0.615 | 0.844 | 0.549 | 0.31
3 | C#CCOC(=O)N[C@H](C=CCCCC)c1ccccc1 | -0.0543 | -0.498 | -0.0624 | 0.44 | 0.368 | -0.0888 | 0.413 | 1.52 | 1.51 | -0.194 | 1.02 | 0.33 (inactive) | 0.0077 | 0.0964 | 0.88 | 3.67 | 0.711 | 0.199 | -0.0017 | 0.0429
4 | O=C1OCCC=C[C@H]2OC34C=CCN(Cn5nnc6ccccc65)C(=O)[C@H]3N(CCCCCO)C(=O)[C@@H]4C12 (stereo not given in full) | -0.473 | 0.204 | -0.511 | -0.212 | 0.106 | -0.101 | -0.0769 | 0.0599 | -1.1 | -1.09 | 0.428 | 0.266 (inactive) | -0.193 | -0.114 | 0.87 | 0.121 | 0.686 | -0.464 | -0.579 | -1.55
5 | CCOC(=O)C1=CC[C@@H](c2ccc(N(CC)CC)cc2)N(S(=O)(=O)c2ccc(C)cc2)[C@H]1c1ccc([N+](=O)[O-])cc1 | 1.24 | -0.83 | -1.76 | 0.863 | -0.378 | -0.0472 | -0.0035 | 0.587 | 0.923 | 0.274 | 0.682 | 0.38 (inactive) | 0.0116 | -0.0097 | 0.473 | -0.507 | 0.769 | 0.317 | -0.724 | 0.588
6 | COC(=O)C(CC#Cc1ccc2c(c1)[C@]1(C(=O)N2)[C@H](C(=O)N2CCc3cc(OC)c(OC)cc3C2)[C@H]2C(=O)O[C@H](c3ccccc3)[C@H](c3ccccc3)N2[C@@H]1c1ccc(OCCO)cc1)C(=O)OC | 1.41 | -1.21 | 0.633 | 1.07 | 0.16 | -0.0236 | -0.159 | -0.198 | 0.254 | 1.08 | 0.438 | -0.715 (inactive) | 0.239 | -0.0664 | 0.413 | 2.17 | 0.969 | 1.31 | 0.506 | 0.942
7 | CCOC(=O)C1=CCC(c2cccc(Cl)c2)O1 (stereo not given) | 0.377 | -1.74 | 0.005 | -0.314 | -0.571 | -0.0492 | 0.0796 | 0.59 | 0.291 | -0.383 | 0.581 | -0.214 (inactive) | 0.0357 | -0.0651 | 0.181 | 0.389 | -0.064 | 0.609 | -0.384 | 0.16
8 | O=C(O)[C@]1(CCS(=O)(=O)c2ccccc2)N=C(c2ccc(OCCCO)cc2)O[C@@H]1c1ccccc1 | 0.0626 | -0.0254 | -0.004 | 0.737 | 0.4 | 0.0216 | -0.0322 | 1.82 | -0.357 | -0.0315 | 0.815 | 0.207 (inactive) | 0.196 | 0.197 | 0.858 | 2.59 | 0.341 | 0.541 | -0.0616 | -0.251
9 | Cc1cc(C)c(C(O)C2C=CC3C(=O)N(c4ccccc4)C(=O)C3N2Nc2ccccc2)c(C)c1 (stereo not given) | 1.16 | -0.177 | 0.109 | 1.6 | 1.03 | 0.216 | -0.0791 | 1.99 | 1.1 | 2.38 | 0.767 | 0.0805 (inactive) | 0.236 | 0.294 | 0.781 | 2.13 | 0.0109 | 1.3 | -0.194 | 1.18
10 | C=C[C@@H](O)[C@H]1CC(c2ccccc2)=NO1 | -0.893 | 0.479 | 0.277 | -0.358 | -0.711 | -0.208 | 0.167 | -0.0524 | 0.0222 | -0.0532 | -0.596 | 0.303 (inactive) | -0.1 | -0.084 | -0.0997 | -0.322 | -0.156 | -0.542 | 0.647 | 0.334
11 | CN(C)CCCCCCNC(=O)[C@@H]1C[C@@H]2C(=O)NCC(=O)N2[C@@H]1c1ccc(O)cc1 | 1.33 | 0.589 | 0.932 | -1.53 | -1.89 | 0.0785 | 0.46 | -0.213 | 1.96 | 1.83 | -0.671 | 2.25 (inactive) | 0.173 | -0.126 | 0.683 | 2.86 | 0.328 | 1.33 | 1.4 | 1.21

Source: PubChem BioAssay
